Laboratory results taken from PubChem BioAssay (NCI).
About 83,000 compounds went through this panel and 20% of them were active in at least one assay; those are over-represented in the sample as a whole.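 Cells were grown in 96-well plates and exposed to the test compound at a single concentration for 48 hours; results are reported as percent growth, with values below 10 considered active.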 Values without a mark were called inactive. Active and inactive are the calls of the source.

System: K-562 leukemia
Assay: NCI-60 one-dose screen, 48 h (100 = growth as untreated, 0 = no growth, -100 = all killed)
Conditions: 10 µM unless noted

Row | SMILES | growth
1 | CC(=O)Oc1ccccc1C(=O)Nc1cc(C(C)C)ccc1C | 7.45% (active)
2 | COc1ccc(/C=N/NC(=O)c2[nH]c3ccc(Br)cc3c2-c2ccccc2)s1 | 10.8%
3 | O=C(CN1C(=O)/C(=C/c2ccccc2)SC1=S)N1CCOCC1 | 77.4%
4 | COc1ccc(-c2nc3ccc(-c4nnc(SCC(=O)Nc5ccc(C(=O)/C=C/c6ccc(Cl)cc6)cc5)o4)cc3[nH]2)cc1OC | 92.7%
5 | CN1C(=S)N(C)C2C1NN=C1SC(c3ccccc3)=CC(=O)N12 (centres undefined) | 57.4%
6 | CN(C)c1ccc(/C=C2\Cc3c(F)ccc(Br)c3C2=O)cc1 | 98.4%
7 | CN(C)S(=O)(=O)c1oc(-c2ccccc2)nc1C#N | 5.64% (active)
8 | CC(C)(C)OC(=O)N1C(=O)c2c(c3c4ccccc4[nH]c3c3ccc4ccccc4c23)C1=O | 42.2%
9 | Cc1[nH]nc2ncc(C#Cc3cncc(C(=O)Nc4ccc(CN5CCN(C)CC5)c(C(F)(F)F)c4)c3)cc12 | 7.53% (active)
10 | C#Cc1nc(C2=C(C)C(=N\O)/C(=N/O)C2)cs1 | 94%
11 | O=c1[nH]c2ccccc2cc1CSc1ccccc1Nc1nccc(-c2ccc(C(F)(F)F)cc2)n1 | 58.6%
12 | COC1CCN(Cc2ccc3c(NNC(=O)c4cnccn4)nc4cc(F)ccc4n23)C1 (centres undefined) | 12%
13 | O=C(CN1CCOCC1)NNc1ncnc2ccccc12 | 0.401% (active)
14 | Cn1c(SCC(=O)Nc2ccc(-c3nc4ccc([N+](=O)[O-])cc4[nH]3)cc2)nc2ccccc2c1=O | 93.6%
15 | O=C(CSc1nc2sc3c(c2c(=O)n1-c1ccc(Cl)cc1)CCCC3)N/N=C/c1ccc(F)cc1 | 45.4%
16 | O=c1/c(=C\c2ccc(-c3ccccc3)o2)sc2nc(-c3ccccc3)nn12 | 102%
17 | COC(=O)C1CCCN(S(=O)(=O)/N=C2\NC(=O)NC2=C(Cl)Cl)C1 (centres undefined) | 10.9%
18 | Clc1ccc2c(NCCCN3CCOCC3)c3oc4ccc(Cl)cc4c3nc2c1 | 2.23% (active)
19 | N#Cc1nc(-c2ccccc2)oc1N1CC[C@@H](CO)C1 | 96%
20 | O=C(c1ccc(O)cc1)C1[C@H](c2ccc(Cl)cc2)[C@@H](c2ccccc2)NC12C(=O)Nc1ccc(Cl)cc12 (some centres undefined) | 28.1%
21 | COc1cccc(OC)c1-c1nnn(C)c1C(=S)N1CCN(c2ccc([N+](=O)[O-])cc2Cl)CC1 | 91.5%
22 | CCCC(=O)NC(c1cccc(N(C)C)c1)c1cc(C)c2cccnc2c1O (centres undefined) | 35.3%
23 | CC(=O)Oc1ccccc1C(=O)Nc1ccc(C(=O)/C=C/c2ccncc2)cc1 | 6.54% (active)
24 | C#Cc1nc(C2=C(C)C(OC(=O)CCC(=O)O)CC2)cs1 (centres undefined) | 104%
